Source: article PMC5540273 (PLoS ONE, 2017)

What was measured:
Settings in all cases: concentration: 1 μM, replicates: in singlicate; n = 1
MLK1 = tested on: T1, MLK1
T1 construct: gene MAP3K9

MLK2 = tested on: MLK2
MLK3 = tested on: MLK3
MRCKA = tested on: MRCKA
MRCKB = tested on: T2, MRCKB
T2 construct: gene CDC42BPB

MST1R = tested on: MST1R
MST1 = tested on: T3, MST1
T3 construct: gene STK4

MST2 = tested on: T4, MST2
T4 construct: gene STK3

MST3 = tested on: T5, MST3
T5 construct: gene STK24

MST4 = tested on: MST4
MTOR = tested on: MTOR
MUSK = tested on: MUSK
MYLK2 = tested on: MYLK2
MYLK4 = tested on: MYLK4
MYLK = tested on: MYLK
MYO3A = tested on: MYO3A
MYO3B = tested on: MYO3B
NDR1 = tested on: T6, NDR1
T6 construct: gene STK38

NDR2 = tested on: NDR2
NEK10 = tested on: NEK10
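Further: KINOMEscan kinase panel screen.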

Compound | %Inh (MLK1) | %Inh (MLK2) | %Inh (MLK3) | %Inh (MRCKA) | %Inh (MRCKB) | %Inh (MST1R) | %Inh (MST1) | %Inh (MST2) | %Inh (MST3) | %Inh (MST4) | %Inh (MTOR) | %Inh (MUSK) | %Inh (MYLK2) | %Inh (MYLK4) | %Inh (MYLK) | %Inh (MYO3A) | %Inh (MYO3B) | %Inh (NDR1) | %Inh (NDR2) | %Inh (NEK10)
Cc1occc1-c1ncc(OC[C@@H](N)Cc2c[nH]c3ccccc23)cc1-c1ccc2[nH]nc(C)c2c1.O=C(O)C(F)(F)F [GSK682037] | 12% | 0% | 28% | 38% | 72% | 41% | 71% | 90% | 55% | 85% | 7% | 7% | 21% | 0% | 29% | 75% | 38% | 30% | 0% | 4%
FC(F)(F)c1ccc(/C=C/c2cncnc2Nc2ccc3[nH]c(Cc4ccccc4)nc3c2)cc1 [GW709199] | 19% | 11% | 1% | 31% | 26% | 0% | 2% | 0% | 0% | 0% | 28% | 15% | 2% | 25% | 15% | 0% | 30% | 21% | 0% | 0%
COc1cccc(C2=C(Nc3ccc(Cl)c(C(=O)O)c3)C(=O)NC2=O)c1 [SB-390769] | 4% | 0% | 0% | 12% | 0% | 100% | 25% | 51% | 0% | 96.3% | 18% | 17% | 21% | 60% | 100% | 20% | 0% | 100% | 0% | 73%
CC(C)(C)c1ccc2nccc(Nc3cccc(O)c3)c2c1 [GW856795] | 0% | 3% | 0% | 0% | 0% | 32% | 0% | 18% | 0% | 0% | 0% | 0% | 0% | 0% | 20% | 6% | 5% | 0% | 0% | 0%
Nc1ncc(-c2cccnc2)c2scc(-c3ccc4c(c3)CCN4C(=O)Cc3ccccc3)c12 [GSK683281] | 10% | 11% | 7% | 23% | 79% | 78% | 95.8% | 36% | 8% | 13% | 0% | 39% | 32% | 11% | 33% | 17% | 6% | 29% | 0% | 14%
COc1cc(Nc2ncc3c(C)nc(-c4cc5ccccc5[nH]4)n3n2)cc(OC)c1OC [GW869516] | 93.8% | 89% | 87% | 4% | 7% | 0% | 0% | 29% | 0% | 0% | 14% | 47% | 0% | 39% | 0% | 0% | 0% | 10% | 0% | 0%
O=C(O)C(F)(F)F.O=C(O)C(F)(F)F.O=c1[nH]ccc2nc(N[C@@H]3CCCNC3)nc(Nc3ccc(S(=O)(=O)N4CCOCC4)cc3)c12 [GSK2177277] | 96.4% | 83% | 98.4% | 35% | 80% | 57% | 99.3% | 41% | 97.5% | 98.9% | 9% | 98.2% | 33% | 91.3% | 96.9% | 52% | 0% | 97.4% | 74% | 93.6%
Nc1ncnc2c1nc(-c1ccccc1)n2-c1ccccc1 [SKF-97293] | 16% | 2% | 0% | 0% | 0% | 18% | 21% | 20% | 0% | 24% | 8% | 11% | 0% | 25% | 32% | 13% | 38% | 32% | 14% | 21%
